PubChem BioAssay (NCATS)
Records with an inconclusive call do not appear. Calls of active or inactive are those of the source. Calls follow the shape of the dose curve; as a rule, active = well fitted inhibition curve with a large enough effect; inconclusive = small, poorly fitted or top-dose-only effect; inactive = flat fitted curve, though single readings scatter.

How the values were obtained:
[1] = test system: CRL-7250; assay: Cytotoxic Profiling of Annotated Libraries Using Quantitative High-Throughput Screening (AID 1296008); details: Five cell lines viability, CellTiter-Glo ATP luminescence, 48-72 h; max response: active compounds read low; also: potency is read from the fitted curve at half-maximal effect; as to max response: % is scaled to controls: 0 for no effect and ±100 for the full control effect
Procedure, shortened: (§1)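 Cytotoxicity was measured as CellTiter-Glo ATP luminescence, read after 10 min at room temperature. Compound treatment of the cells lasted 48 or 72 hr at 37 degrees Celsius in a qHTS format.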

[2] = test system: HaCat; assay: as above; details: Five cell lines viability, CellTiter-Glo ATP luminescence, 48-72 h; max response: active compounds read low
Procedure, shortened: as §1

[3] = test system: KB-3-1; assay: as above; details: Five cell lines viability, CellTiter-Glo ATP luminescence, 48-72 h; max response: active compounds read low
Procedure, shortened: as §1

[4] = test system: NIH3T3; assay: as above; details: Five cell lines viability, CellTiter-Glo ATP luminescence, 48-72 h; max response: active compounds read low
Procedure, shortened: as §1

[5] = test system: HACAT; assay: qHTS assay to identify novel small-molecules to repurpose for Merkel cell carcinoma treatment (AID 1296009); details: MCC and control cell lines, CellTiter-Glo viability, 72 h; at 44.8 µM (top of the series) unless noted
Procedure, shortened: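 After compound transfer in DMSO, plates were kept 72 hr at 37 degree celsius. Luminescent ATP signal from CellTiter-Glo served as viability measure, normalized against DMSO and no-cell controls.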

[6] = test system: P93_24; assay: qHTS profiling for inhibitors of Plasmodium falciparum proliferation (AID 504749); also: potency is read from the fitted curve at half-maximal effect; details: P. falciparum in erythrocytes, SYBR Green DNA, 72 h; series mostly up to 28.7 µM
Procedure, shortened: (§2)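 Three-day growth assay of blood-stage parasites in erythrocytes (0.3% parasitemia, 2.5% hematocrit) at 37 C, 5% CO2, quantified by SYBR Green DNA staining after overnight detergent lysis.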

[7] = test system: P94_40; assay: as above; details: P. falciparum in erythrocytes, SYBR Green DNA, 72 h
Procedure, shortened: as §2

[8] = test system: PAD; assay: as above; details: P. falciparum in erythrocytes, SYBR Green DNA, 72 h; series mostly up to 28.7 µM
Procedure, shortened: as §2

[9] = test system: PC49; assay: as above; details: P. falciparum in erythrocytes, SYBR Green DNA, 72 h; series mostly up to 28.7 µM
Procedure, shortened: as §2

[10] = test system: TAB165; assay: as above; details: P. falciparum in erythrocytes, SYBR Green DNA, 72 h; series mostly up to 28.7 µM
Procedure, shortened: as §2

[11] = test system: W2; assay: as above; details: P. falciparum in erythrocytes, SYBR Green DNA, 72 h; series mostly up to 28.7 µM
Procedure, shortened: as §2
Also: nearly all actives have a fitted effect of over 60% in size.

O=C(c1ccc(OC(F)F)c(C#Cc2ccccn2)c1)N1Cc2cccnc2C1
inactive: max response [1] 4.31% | outcome [2] | max response [3] -1.9% | max response [4] 3.1% | outcome [5]

CC(=O)O[C@]1(C(C)=O)CC[C@H]2[C@@H]3CCC4=CC(=O)CCC4=C3[C@@H](c3ccc(N(C)C)cc3)C[C@@]21C
inactive: outcome [1] | outcome [2] | max response [3] -14.7% | max response [4] -1.52% | outcome [5]

CCN(Cc1ccccc1)C(=O)Cn1c(=O)n(C)c2cnc(-c3ccccc3)nc21
inactive: max response [1] -1.74% | outcome [2] | outcome [3] | outcome [4] | outcome [5]

C=C1CC[C@H]2C(=C)CC[C@H]3C(=C)C(=O)O[C@@H]3[C@@H]12
inactive: max response [1] -11.6% | outcome [2] | max response [3] -8.05% | max response [4] -3.18% | outcome [5]

CN1CC2CN(c3ccc4oc5ccccc5c(=O)c4c3)CC2C1 (configuration not stated)
inactive: max response [1] -0.983% | outcome [2] | max response [3] -11.6% | max response [4] -10.4% | outcome [5] inactive [at 17.4 µM]

C=C1C(=O)OC2C=C(C)CC/C=C(\CO)CC(O)C12 (configuration not stated)
inactive: max response [1] -3.89% | outcome [2] | max response [3] 5.92% | max response [4] -2.7% | outcome [5]

C=C1CC[C@@H](O)[C@]2(C)CC[C@H]3C(=C)C(=O)O[C@@H]3[C@@H]12
inactive: max response [1] -3.82% | outcome [2] | outcome [3] | max response [4] -16.6% | outcome [5]

CCOC(=O)CCNc1cc(N2CCc3ccccc3CC2)nc(-c2cccnc2)n1
inactive: outcome [1] | outcome [2] | outcome [3] | outcome [4] | outcome [5]

COc1ccc2c(c1O[C@H]1CCNC1)CCC2
inactive: max response [1] -1.86% | outcome [2] | max response [3] -7.28% | outcome [4] | outcome [5]

C=C1CCC2C(C)(C(=O)O)CCCC2(C)C1CCC1=CCOC1=O (configuration not stated)
inactive: outcome [1] | outcome [2] | max response [3] -6.84% | outcome [4] | outcome [5]

CCC(CC)Nc1nc(C)c(-c2ccc(OC(F)(F)F)cc2OC)nc1OC
inactive: max response [1] -15% | outcome [2] | max response [3] 0.138% | max response [4] 0.268% | outcome [5]

CCNC(=O)N1CCCN(c2ccc(C(=O)NCCc3ccc(Cl)cc3Cl)cc2NC(=O)c2cccc(Cl)c2)CC1
inactive: max response [1] -3.91% | outcome [2] | max response [3] -2.47% | max response [4] 2.92% | outcome [5]

Fc1ccc(N2CCN(CCC3OCCc4ccccc43)CC2)cc1 (configuration not stated)
inactive: max response [1] -11.3% | outcome [2] | max response [3] -21.6% | max response [4] -0.639% | outcome [5]

COc1ccc2nccc(C(=O)CC[C@@H]3CCN(CC#Cc4cc(F)cc(F)c4F)C[C@@H]3C(=O)O)c2c1
inactive: max response [1] -3.43% | outcome [2] | max response [3] 5.2% | outcome [5]

COC1C(OC(=O)/C=C/C=C/C=C/C=C/C(=O)O)CCC2(CO2)C1C1(C)OC1CC=C(C)C (configuration not stated)
active: Potency [6] 25.1 nM | Potency [7] 25.1 nM | Potency [8] 1410 nM | Potency [10] 31.6 nM | Potency [11] 10.7 nM
inactive: Potency [9] | max response [1] -15.2% | max response [2] -3.3% | outcome [3] | max response [4] 0.0729%

CC(NCCCc1cccc(C(F)(F)F)c1)c1cccc2ccccc12 (configuration not stated)
inactive: max response [1] 1.05% | outcome [2] | max response [3] -6.75% | max response [4] 3.68% | outcome [5] inactive [at 17.4 µM]

O=C(O)CSc1cc(NS(=O)(=O)c2ccc(Br)cc2)c2ccccc2c1O
active: Potency [1] 23100 nM | Potency [3] 18400 nM
inactive: outcome [2] | outcome [5]

CCN(CC)CCCCCCNc1cc(OC)cc2c(C)ccnc12
inactive: max response [1] -13.4% | outcome [2] | max response [3] -5.11% | outcome [5]

COc1cccc(N2CCN(C3=Nc4c(F)cccc4[C@H](CC(=O)O)N3c3cc(C(F)(F)F)ccc3OC)CC2)c1
inactive: max response [1] 3.02% | outcome [2] | max response [3] -13.7% | max response [4] 3.41% | outcome [5]

Cc1ccccc1CN1CCn2c1nc1c(c2=O)CN(Cc2ccccc2)CC1
inactive: max response [1] 1.02% | outcome [2] | max response [3] -11.6% | outcome [5]

CCC(C)C(=O)Oc1cc(C)ccc1C1(COC(=O)C(C)C)CO1 (configuration not stated)
inactive: max response [1] -0.891% | outcome [2] | max response [3] -3.14% | outcome [5]

CCCc1ccc(OCC(=O)N(Cc2nc(-c3cccnc3)no2)C(C)C)cc1
active: Potency [1] 23100 nM
inactive: max response [2] -2.41% | max response [4] -9.24%

COc1ccccc1OCCN1CC(COc2cccc3[nH]c4ccccc4c23)OCC1=O (configuration not stated)
inactive: outcome [1] | outcome [2] | max response [3] -7.07% | outcome [5]
